Data as given in the supplement of paper PMC6555819.

Tested on: PPARg:RXRa (NR concentration 180 nM, RXRa partner concentration 90 nM)
Assay: PBM binding z-score (relative to random genomic background probes); higher = stronger binding; sequences stand for … in GC…GCGATTGACAGCGTAGAATGAAGG
How it was run: (§1)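 For binding z-scores, the reference was random background probes on custom Agilent 4×180K protein-binding microarrays. These arrays were incubated 1 h with ligand-free nuclear receptor dimers in PBS pH 7.4, 2% milk, 0.02% Triton X-100, 1 mM DTT, 0.2 mg/mL BSA and 0.4 mg/ml salmon testes DNA. Fluorescence was scanned after antibody detection of each partner (one per run) and regression-normalized.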

Row | Sequence | PBM binding z-score
1 | TATACAGGGTCAAATGCCAGAGTACGAATGTCGA | 7.57
2 | GTACCAAGGTGAATAGGTCGTTCATGAGTAGGCG | 1.4
3 | GCTTACGGGTCAAAGGTTCTAGCATGAATAGAAT | 8.84
4 | CTCAAAAGGTCGGTTGAGGTGAGTATACGGATAA | 0.821
5 | GGAACGAGGGCAAGTTGATAACAGAGTTTGATGG | 1.52
6 | CCTGCTAGGTCATGGTCAGCCAATCTACAGTATG | 2.75
7 | ACTCGGAGGACAAAGGTCGGAGCTACGCCAGTGA | 4.62
8 | CCTACTGGGCCAAAAAGGTCAGTGATGCCGATAA | 2.04
9 | TGAATGAGGTTAAAGATCAGGGTACGTGGCGTCG | 5.59
10 | GATGCAGGGTCAGCTAGAGGCCAGAGTATGGAAA | 2.67
11 | TCTCGGAGGACACGAAAGGTCAAAGCTCGACATC | 2.15
12 | ACTAGCAGGCCAAGTTTGTGTCACTCAAACAAAG | -0.46
13 | CCTCGGAGGGCAGAAGGTCAGAGCTGTCCGCTTT | 0.613
14 | GCGGCTAGGTCAGGTTGGTCAGCTAACGGGTACG | 0.166
15 | CTCGAAAGGTCGGTTGAGGTGAGTATGCGGATAA | 0.178
16 | TCTAGTTGGTCAAAGGGCACACACTCGAAATGCG | 8.25
17 | TCATATAGGTAAAAGTTGAAAGTCGGTGTGGTAA | 7.51
18 | CAAACTAGGTCAAGAGGTCAAAGTGCGCTTCCCG | 10.2
19 | TTACCAAGCTGAAAGGTCGTTGATGCACGCCTTG | 1.29
20 | CTCGAAAGGTCGGCTGAGGTGAGTATACGGATAA | 0.965

Row | Sequence | PBM binding z-score
21 | ATATGTAGGCTAAGGGTCATTCAGGTTGGTTCGC | 10.2
22 | TCGAGTAGGTTACCAATCGGGCATTCAGCTTTCT | -0.0284
23 | ATATGTAGGTTAAGGGTCATTCACGTTGGTTCGC | 11.8
24 | ATCGAAAGGTCGAAGGTGAGTATACCCACCCGAA | 4.53
25 | ACTCGGCGGACAAAGGTCAGAGCTACGCCAGTGA | 4.89
26 | CGTCCAAGGTCATAGGAGGTCAGTGGAGACAGAT | 5.84
27 | GCTGCTAGGTCAGGTTGGTGAGCTAACGGGTACG | 0.336
28 | CAAACTCGGTCACCGGAAGGTCAAAGTCCGCATG | 3.62
29 | AGAATGAGGTTATACGTAGATCAGGGCAGAAAGT | 1.83
30 | TCTATTAGTTGAAGGGCAATCGACGAGTCCGTTT | 0.0366
31 | GCTAGTTGGTCAGTAGAAGGTCACACACCGGTCG | 1.13
32 | CTAACTAGGTCAGAACAGGACAGTGAAGGATGAT | 6.17
33 | TTACCAAGGTGAAAGCTCGTTGATGCACGCCTTG | 0.87
34 | ATCGAAAGGTCGTAAGGTGAGTATACAGAAAGGC | 3.45
35 | TGAATGAGGTTAAAGATCAGCGAACGTGGCGTCG | 5.87
36 | GATACTGGGTCAAGGCCAGAGTACGCGTATTGAT | 5.9
37 | TCATGTAGGTAAACAGGTGAAAGTCCGTAAGTTA | 3.06
38 | CCTCGTTGGTCAAGGTCACACACGCTATAGGTAC | 2.47
39 | TCTTGTAGATCAATAGAGGTTACGAAAGTGCGCT | 0.4

Tested on: PPARg:RXRa 270nM:90nM, anti-RXR (NR concentration 270 nM, RXRa partner concentration 90 nM)
Assay: as above
How it was run: as §1

Row | Sequence | PBM binding z-score
40 | TATACAGGGTCAAATGCCAGAGTACGAATGTCGA | 6.6
41 | GTACCAAGGTGAATAGGTCGTTCATGAGTAGGCG | 1.69
42 | GCTTACGGGTCAAAGGTTCTAGCATGAATAGAAT | 7.78
43 | CTCAAAAGGTCGGTTGAGGTGAGTATACGGATAA | 1.29
44 | GGAACGAGGGCAAGTTGATAACAGAGTTTGATGG | 1.14
45 | CCTGCTAGGTCATGGTCAGCCAATCTACAGTATG | 2.89
46 | ACTCGGAGGACAAAGGTCGGAGCTACGCCAGTGA | 5.7
47 | CCTACTGGGCCAAAAAGGTCAGTGATGCCGATAA | 2.9
48 | TGAATGAGGTTAAAGATCAGGGTACGTGGCGTCG | 6.33
49 | GATGCAGGGTCAGCTAGAGGCCAGAGTATGGAAA | 2.66
50 | TCTCGGAGGACACGAAAGGTCAAAGCTCGACATC | 3.75
51 | ACTAGCAGGCCAAGTTTGTGTCACTCAAACAAAG | -0.574
52 | CCTCGGAGGGCAGAAGGTCAGAGCTGTCCGCTTT | 2.48
53 | GCGGCTAGGTCAGGTTGGTCAGCTAACGGGTACG | 0.609
54 | CTCGAAAGGTCGGTTGAGGTGAGTATGCGGATAA | 1.24
55 | TCTAGTTGGTCAAAGGGCACACACTCGAAATGCG | 7.85
56 | TCATATAGGTAAAAGTTGAAAGTCGGTGTGGTAA | 7.35
57 | CAAACTAGGTCAAGAGGTCAAAGTGCGCTTCCCG | 8.63
58 | TTACCAAGCTGAAAGGTCGTTGATGCACGCCTTG | 3.29
59 | CTCGAAAGGTCGGCTGAGGTGAGTATACGGATAA | 2.18

Row | Sequence | PBM binding z-score
60 | ATATGTAGGCTAAGGGTCATTCAGGTTGGTTCGC | 8.9
61 | TCGAGTAGGTTACCAATCGGGCATTCAGCTTTCT | 1.08
62 | ATATGTAGGTTAAGGGTCATTCACGTTGGTTCGC | 9.66
63 | ATCGAAAGGTCGAAGGTGAGTATACCCACCCGAA | 5.13
64 | ACTCGGCGGACAAAGGTCAGAGCTACGCCAGTGA | 5.97
65 | CGTCCAAGGTCATAGGAGGTCAGTGGAGACAGAT | 5.73
66 | GCTGCTAGGTCAGGTTGGTGAGCTAACGGGTACG | 0.876
67 | CAAACTCGGTCACCGGAAGGTCAAAGTCCGCATG | 4.26
68 | AGAATGAGGTTATACGTAGATCAGGGCAGAAAGT | 2.15
69 | TCTATTAGTTGAAGGGCAATCGACGAGTCCGTTT | 1.98
70 | GCTAGTTGGTCAGTAGAAGGTCACACACCGGTCG | 2.23
71 | CTAACTAGGTCAGAACAGGACAGTGAAGGATGAT | 4.91
72 | TTACCAAGGTGAAAGCTCGTTGATGCACGCCTTG | 1.43
73 | ATCGAAAGGTCGTAAGGTGAGTATACAGAAAGGC | 3.46
74 | TGAATGAGGTTAAAGATCAGCGAACGTGGCGTCG | 6.26
75 | GATACTGGGTCAAGGCCAGAGTACGCGTATTGAT | 5.27
76 | TCATGTAGGTAAACAGGTGAAAGTCCGTAAGTTA | 3.74
77 | CCTCGTTGGTCAAGGTCACACACGCTATAGGTAC | 3.17
78 | TCTTGTAGATCAATAGAGGTTACGAAAGTGCGCT | 1.79
